In the library only some 19% were active in any assay of this set; here they are far more common.
DT40 TDP1 no CPT: qHTS for Inhibitors of human tyrosyl-DNA phosphodiesterase 1 (TDP1): qHTS in cells in absence of CPT | DT40 Tdp1-/- hTDP1 cells, no CPT, ATP luminescence, 48 h | Potency, µM (series often up to 46.2 µM), for inactives: at the top dose activity change, negative = growth inhibition, hits mostly inhibitors | 15% of 420,000 active | AID 686978, 2013; further: potency means the concentration at half of the fitted maximal effect; nearly all actives have a fitted effect of over 55% in size
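Luminescent ATP content (CellTiter-Glo) served as the growth readout. Knockout chicken DT40 cells expressing human TDP1 were exposed to compounds without camptothecin for a minimum 48 hr at 37 °C.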
ELG1 repair inh: ELG1-dependent DNA repair inhibition; HEK293T ELG1-luciferase reporter, luminescence, 16 h; DNA damage induced by 5-fluorouridine; Potency, µM (highest dose often 46.1 µM), without a hit: at the top dose activity change, negative = inhibition, actives largely listed as inhibitors; 2.3% of 330,000 active; further: potency means the concentration at half of the fitted maximal effect; nearly all actives have a fitted effect of over 55% in size
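Luminescence from the luciferase reporter, measured 30 min after ONE-Glo reagent at room temperature, was the read-out. Beforehand, 2,000 cells per well were exposed for 16 hr at 37 °C to 5-fluorouridine together with compound or vehicle.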
DT40 TDP1 CPT: growth inhibition of DT40 Tdp1-/-;hTDP1 cells with camptothecin (screen for TDP1 inhibitors); 12% of 420,000 active; chicken DT40 Tdp1-/-;hTDP1 cells + 20 nM CPT, ATP luminescence, 48 h; Potency, µM (top dose mostly 46.2 µM), for the others: top-dose activity change, negative = growth inhibition, actives largely listed as inhibitors; further: potency means the concentration at half of the fitted maximal effect; nearly all actives have a fitted effect of over 55% in size
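Chicken DT40 Tdp1-/- cells stably complemented with human TDP1 were seeded at 400 cells/well in medium containing 20 nM camptothecin, exposed to pin-transferred compounds, and grown at 37 °C for at least 48 hr. Viability was read as ATP luminescence.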
TDP1 block: TDP1 (human) enzyme inhibition | recombinant TDP1, AlphaScreen DNA substrate cleavage | Potency, µM (top dose mostly 130 µM), for inactives: top-dose activity change, negative = inhibition, usual class: inhibitors | 0.28% of 350,000 active; further: potency means the concentration at half of the fitted maximal effect; nearly all actives have a fitted effect of over 40% in size
Target sequence (Q9NUW8 whole entry, looked up): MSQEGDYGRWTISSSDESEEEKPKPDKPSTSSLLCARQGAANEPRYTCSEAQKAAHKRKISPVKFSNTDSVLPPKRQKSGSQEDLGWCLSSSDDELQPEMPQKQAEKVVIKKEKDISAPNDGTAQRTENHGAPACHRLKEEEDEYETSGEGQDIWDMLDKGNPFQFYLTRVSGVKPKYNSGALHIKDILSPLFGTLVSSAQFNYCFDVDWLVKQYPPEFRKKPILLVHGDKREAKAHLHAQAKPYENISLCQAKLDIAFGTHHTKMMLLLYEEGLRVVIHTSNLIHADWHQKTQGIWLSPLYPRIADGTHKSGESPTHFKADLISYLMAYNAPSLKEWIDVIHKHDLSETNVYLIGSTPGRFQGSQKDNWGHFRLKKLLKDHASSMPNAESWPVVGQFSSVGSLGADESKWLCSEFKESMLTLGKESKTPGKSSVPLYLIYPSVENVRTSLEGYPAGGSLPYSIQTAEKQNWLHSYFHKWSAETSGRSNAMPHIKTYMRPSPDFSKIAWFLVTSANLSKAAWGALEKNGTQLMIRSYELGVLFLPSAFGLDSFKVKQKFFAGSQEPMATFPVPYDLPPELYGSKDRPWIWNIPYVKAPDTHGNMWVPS
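Recombinant E. coli-expressed Tdp1 (1 nM) preincubated with compound 15 min at RT, then 5'-biotin/3'-phosphotyrosine-FITC DNA substrate (15 nM) added for 5 min. AlphaScreen beads (10 ug/ml) added, 10 min RT; tyrosine-FITC cleavage read as signal loss.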
IL-1B inflam inh: inhibitors of inflammasome signaling (IL-1 beta secretion); THP-1 LPS/ATP IL-1B secretion, AlphaLISA, 16 h; active compounds read low; activity change, % at 57.5 µM; 4.7% of 360,000 active; AID 743279; in the data active means activity change below about -50%; inconclusive means mostly about -30% to -49%
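Secreted IL-1B measured by AlphaLISA bead assay after 16 h compound exposure of THP-1 cells; compounds (final up to 57.5 uM) added 1 h before LPS (250 ng/mL) and ATP (1.25 mM) stimulation; lower signal means less secretion.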
Giardia kill: Giardia lamblia killing | Giardia lamblia trophozoite viability | activity change, % at 7.66 µM, hits read low | 0.15% of 340,000 active | AID 540267; in the data active means activity change below about -80%; inconclusive means between about -30% and that limit;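 further: parasites exposed to compound for two days anaerobically before the ATP read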
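Each well holds 100 Giardia trophozoites and compound. After two days (48 hrs) at 37 deg C in anaerobic conditions, ATP is quantified by luminescence.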
Starred values were filed as active, the others as inactive; ? = inconclusive; / = no result given; [ ] = another dose, or the depositor's remark. Unless noted, the call rests on the fitted dose curve; in most records, active means well fitted curve in the direction sought with a large enough effect; inconclusive means small, poorly fitted or top-dose-only effect, or another doubt; inactive means no such curve, though single readings can be large; an effect the other way counts as inactive or inconclusive. On the % scale 0 is the no-effect control and ±100 the full control effect.

SMILES	DT40 TDP1 no CPT	ELG1 repair inh	DT40 TDP1 CPT	TDP1 block	IL-1B inflam inh	Giardia kill
N=C(N)N1Cc2ccccc2C(O)C1 (stereo unspecified)	/	/	/	7.5%	/	/
CCOC(=O)N1C(=O)[C@@](CC)(c2ccccc2)N1C(=O)OCC	13µM*	-9.0%	8.2µM*	/	/	12.0
COc1ccc(OC)c(S(=O)(=O)NCCS(=O)(=O)N2CCN(c3ccccc3F)CC2)c1	?	/	?	1.8%	/	/
Cc1cc2nc(-c3ccc(OCc4ccccc4Cl)cc3)cc(C(F)(F)F)n2n1	?	/	?	5.3%	/	/
O=C(CSC1=NS(=O)(=O)c2ccccc2N1)Nc1cccc(F)c1	-3.3%	8.9%	1.7%	/	15.3	12.6
COc1ccc(OC)c(S(=O)(=O)Nc2cccc3c(O)cccc23)c1	?	/	20.6µM*	/	5.2	22.5
Clc1ccc(Cl)c(-c2nn3c(COc4ccccc4)nnc3s2)c1	?	-4.3%	16.4µM*	-2.3%	2.6	16.2
Cc1ccc(NC(=O)CSc2ccc(-c3ccccn3)nn2)cc1F	11.6µM*	?	16.4µM*	2.3%	107.6	18.6
CCCN(CCC)C(=O)Cn1c(=O)n(-c2cccc(C(F)(F)F)c2)c(=O)c2c(C)c(C)sc21	20.6µM*	/	23.1µM*	6.4%	/	/
O=S(=O)(c1ccccc1)c1nnn2c1nc(NCc1ccc(F)cc1)c1sccc12	-0.9%	/	11.2%	5.1%	/	/
O=C(NNC(=O)C1CC=CCC1C(=O)O)c1ccc(Cl)cc1 (stereo unspecified)	2.3%	21.9%	11.1%	-2.5%	21.5	1.8
COc1ccccc1NS(=O)(=O)c1ccc(C)c(C(=O)NC2CCN(Cc3ccccc3)CC2)c1	16.4µM*	-11.6%	20.6µM*	-0.4%	-57.3*	?
COc1ccc(CC(N)C(=O)N[C@H]2[C@@H](O)[C@H](n3cnc4c(N(C)C)ncnc43)O[C@@H]2CO)cc1 (stereo partly specified)	/	/	/	7.1%	/	/
COc1cc(C(=O)N2CCN(c3ccc(C)cc3C)CC2)cc(OC)c1OC	3.66µM*	?	2.91µM*	0.0%	95.0	-2.7
Cc1ccc(S(=O)(=O)NC(=O)C2(C)CCN2C(=O)c2cccc(F)c2)cc1 (stereo unspecified)	4.3%	/	1.1%	/	0.0	/
Cc1ccccc1NC(=S)NNc1ncc(C(F)(F)F)cc1Cl	-26.0%	?	-10.8%	10.1%	-9.2	6.0
O=C1NCCOC(=O)[C@H](Cc2ccc(F)cc2)C/C=C\C[C@H]1CC(=O)N(CCO)Cc1ccccc1	9.2µM*	?	8.2µM*	0.7%	6.3	9.1
CC(C)(C)c1cc2nc(NCCOc3ccccc3)ccn2n1	?	/	?	/	9.7	/
Cc1cccc([N+](=O)[O-])c1C	/	/	/	3.7%	/	/
COc1ccc(OCc2nc3c4cc(OC)c(OC)cc4nc(=S)n3[nH]2)cc1	6.51µM*	0.1%	6.51µM*	1.9%	20.8	27.7
CC(=O)CSc1nc2ccc(Nc3nc(N4CCOCC4)nc(N4CCOCC4)n3)cc2s1	?	?	?	6.6%	-13.4	-13.1
CCCCCCCCN1C(=O)[C@H](CC(=O)N2CCN(C(=O)c3ccco3)CC2)C[C@@]2(C(=O)OCC)CCCC=C12	?	/	?	/	0.0	/
COC(=O)CC(=O)CSc1nc(C)cc(C)c1C#N	?	5.2%	29.1µM*	-4.7%	39.9	25.3
C=CC(=O)Nc1cccc(N(C)c2ccnc(Nc3ccc(N4CCN(C)CC4)cc3)n2)c1	5.17µM*	/	?	/	-99.8*	?
O=C(O)C1CCN(c2nc(-c3ccccc3)c3cc(Br)ccc3n2)CC1	?	23.8%	-8.3%	/	27.3	5.8
O=C(CSc1nc(-c2ccccc2)c(-c2ccccc2)o1)NC1CCS(=O)(=O)C1 (stereo unspecified)	?	23.1µM*	-11.1%	2.9%	?	-24.7
CCCOc1ccc(C2C(C(=O)c3ccc(C)o3)=C(O)C(=O)N2Cc2ccco2)cc1OCC (stereo unspecified)	23.1µM*	-5.6%	?	6.3%[56.1 µM]	-4.7	-13.1

Source: PubChem BioAssay (National Center for Advancing Translational Sciences (NCATS))
